Reference: PubChem BioAssay AID1159580 (chemical genetic matrix, 2015)
Values joined by “and” are separate entries in the source; they are usually repeats but may differ in a detail not shown here. Equal values may be shown once. In all, about 5,500 compounds went through this assay and about 2,000 (36%) were called active. Inconclusive results (about 18%) are left out. No stated cut-off is given here; in the data, active means normalized growth mostly below about 0.91 (no sharp cut-off); inconclusive means no clear call, values can overlap the other calls; inactive means mostly above about 0.92. The list shows a part of the results.

Assay: chemical genetic growth profiling, strain panel (AID 1159580);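 further: tested at 20 µM; growth read once vehicle control cultures reached saturation at 30 °C; 1 = growth at the plate median or of vehicle wells; lower values mean less growth of the strain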
Conditions: S. cerevisiae deletion strains, growth OD

Measured: normalized growth

CC(C(=O)O)c1cccc(C(=O)c2ccccc2)c1 (stereo not drawn)
inactive: locus YAL013W, strain DEP1, active compounds read low 1.01 | locus YAL021C, strain ccr4, active compounds read low 0.995 | locus YAL026C, strain drs2, active compounds read low 0.981 | locus YAL030W, strain snc1, active compounds read low 0.997 | locus YAL040C, strain CLN3, active compounds read low 1 | locus YBL061C, strain skt5, active compounds read low 0.998 | locus YBR009C, strain hhf1, active compounds read low 0.979 | locus YBR021W, strain FUR4, active compounds read low 1.01 | locus YBR023C, strain chs3, active compounds read low 0.985 | locus YBR171W, strain sec66, active compounds read low 0.98 | locus YBR229C, strain ROT2, active compounds read low 1 | locus YBR231C, strain swc5, active compounds read low 1 | locus YBR279W, strain paf1, active compounds read low 0.972 | locus YCL011C, strain gbp2, active compounds read low 0.991 | locus YCL016C, strain dcc1, active compounds read low 0.969 | locus YCL029C, strain bik1, active compounds read low 0.962 | locus YCL061C, strain MRC1 (second series), active compounds read low 1.01 | locus YCL069W, strain vba3, active compounds read low 0.983 | locus YCR088W, strain abp1, active compounds read low 0.989 | locus YDL005C, strain med2, active compounds read low 0.98 | locus YDL035C, strain GPR1, active compounds read low 1 | locus YDL040C, strain nat1, active compounds read low 0.986 | locus YDL074C, strain BRE1, active compounds read low 1.06 | locus YDL101C, strain DUN1, active compounds read low 1 | locus YDL134C, strain PPH21, active compounds read low 0.994 | locus YDL185W, strain tfp1, active compounds read low 0.941 | locus YDL192W, strain arf1, active compounds read low 0.978 | locus YDR001C, strain nth1, active compounds read low 0.983 | locus YDR069C, strain doa4, active compounds read low 0.984 | locus YDR101C, strain arx1, active compounds read low 1.02 | locus YDR137W, strain rgp1, active compounds read low 0.953 | locus YDR159W, strain sac3, active compounds read low 0.928 | locus YDR162C, strain NBP2, active compounds read low 0.979 | locus YDR195W, strain ref2 1.02 | locus YDR297W, strain sur2, active compounds read low 0.982 | locus YDR318W, strain mcm21, active compounds read low 0.969 | locus YDR334W, strain swr1, active compounds read low 0.984 | locus YDR335W, strain msn5, active compounds read low 1.01 | locus YDR363W, strain ESC2, active compounds read low 0.998 | locus YDR388W, active compounds read low 0.989 | locus YDR392W, strain spt3, active compounds read low 0.871 | locus YDR502C, strain sam2, active compounds read low 1 | locus YEL003W, strain gim4, active compounds read low 1 | locus YEL037C, strain rad23, active compounds read low 0.987 | locus YEL061C, strain CIN8 (second series), active compounds read low 0.996 | locus YEL061C, strain CIN8, active compounds read low 1 | locus YER002W, strain NOP16, active compounds read low 0.992 | locus YER015W, strain faa2, active compounds read low 0.966 | locus YER016W, strain bim1, active compounds read low 0.974 | locus YER110C, active compounds read low 0.957 | locus YER111C, strain swi4, active compounds read low 0.979 | locus YER155C, strain BEM2 (second series), active compounds read low 0.986 | locus YER155C, strain BEM2, active compounds read low 0.994 | locus YER167W, strain BCK2, active compounds read low 1 | locus YFR010W, strain ubp6, active compounds read low 1 | locus YGL078C, strain dbp3, active compounds read low 0.99 | locus YGL086W, strain mad1, active compounds read low 1.01 | locus YGL167C, strain pmr1, active compounds read low 0.991 | locus YGL173C, strain kem1, active compounds read low 1.01 | locus YGL227W, strain vid30, active compounds read low 1 | locus YGL240W, strain doc1, active compounds read low 0.995 | locus YGL248W, strain PDE1, active compounds read low 1.02 | locus YGL253W, strain hxk2, active compounds read low 0.984 | locus YGR078C, strain PAC10, active compounds read low 1.02 | locus YGR135W, strain pre9, active compounds read low 0.958 | locus YGR229C, strain SMI1, active compounds read low 1.01 | locus YGR252W, strain gcn5, active compounds read low 1.03 | locus YHR013C, strain ard1, active compounds read low 0.964 | locus YHR027C, strain rpn1, active compounds read low 1.01 | locus YHR030C, strain SLT2, active compounds read low 0.982 and 1.04 | locus YHR079C, strain IRE1 (second series), active compounds read low 0.974 | locus YHR079C, strain IRE1, active compounds read low 1.04 | locus YHR094C, strain hxt1, active compounds read low 0.979 | locus YHR129C, strain ARP1, active compounds read low 0.987 | locus YHR142W, strain chs7, active compounds read low 0.966 | locus YHR200W, strain rpn10, active compounds read low 0.955 | locus YIL066C, strain RNR3, active compounds read low 1.02 | locus YIL073C, strain SPO22, active compounds read low 0.868 | locus YIL125W, strain kgd1, active compounds read low 0.984 | locus YIR030C, strain dcg1, active compounds read low 0.961 | locus YJL092W, strain hpr5, active compounds read low 0.997 | locus YJL095W, strain BCK1 (second series), active compounds read low 0.978 | locus YJL095W, strain BCK1, active compounds read low 1.05 and 1.01 | locus YJL115W, strain asf1, active compounds read low 0.98 | locus YJL129C, strain trk1, active compounds read low 0.942 | locus YJL134W, strain LCB3, active compounds read low 0.991 | locus YJL154C, strain vps35, active compounds read low 0.982 | locus YJL164C, strain tpk1, active compounds read low 0.985 | locus YJL166W, strain qcr8, active compounds read low 0.999 | locus YJL168C, strain set2, active compounds read low 0.978 | locus YJL187C, strain SWE1 (second series), active compounds read low 1.03 | locus YJR043C, strain POL32, active compounds read low 1.03 | locus YJR066W, strain TOR1, active compounds read low 0.965
